Bioassay records deposited in PubChem BioAssay by Broad Institute.
aSyn 5UTR act – Activators working through SNCA 5'UTR binding (MLPCN). alpha-synuclein 5'UTR reporter, activators screen. activity score, % (tested at 7.5 µM), hits read low. actives 7.1% (n = 300,000). AID 1814; in the data active means activity score below about -60%
Hits are given with their value; 0 = inactive. Not all results are given here.

SMILES | aSyn 5UTR act
Nc1nc2ccc(OC(F)(F)F)cc2s1 | -74
O=c1oc2ccccc2cc1-c1ccccc1 | -118
Cc1nc(NC(=O)c2ccccc2)sc1Cc1ccc2c(c1)OCO2 | -68.7
Cc1cc(/C=C2\C(=O)NN(c3ccccc3)C2=O)c(C)n1-c1ccccc1O | -132
O=C(COc1ccccc1)Nc1nnc(-c2ccc3c(c2)CCCC3)o1 | -95
CC1(C)Nc2ccccc2C(=O)N1c1ccc(Br)cc1 | -84
CN1N=C(C(=O)Nc2ccc3c(c2)CCC3)CCC1=O | -140.4
CCN1CCN(Cc2ccc(NC(=O)c3cc(NC(=O)c4cc(-c5ccc(OC)cc5)n[nH]4)cc(OC)c3)cc2C(F)(F)F)CC1 | 0
c1ccc(CNc2ncnc3c2ncn3C2CCCCO2)cc1 (stereo not drawn) | -104
Cc1ccc(NC(=O)c2ccc3ccccc3n2)cc1S(=O)(=O)N(C)C | -120.8
CCc1ccc(CNc2ccc3c(c2)ncn3C(C)(C)C)cc1 | -156
COc1cccc(C2CC(=O)Nc3cc4c(cc32)CCC4)c1 (stereo not drawn) | 0
Cc1cc(C)nc(/N=C(\N)N2CCc3ccccc32)n1 | -61.7
CN(C)/C=N/c1ncnc2c1cnn2-c1ccc(C(F)(F)F)cn1 | -84
CCC(C)(C)C1CCc2[nH]nc(C(=O)N/N=C(\C)c3ccco3)c2C1 (stereo not drawn) | -136
O=C(CCCc1ccccc1)c1ccccc1 | -105
COc1ccc(-c2cc(C(=O)Nc3ccc(C(N)=O)cc3)c3ccccc3n2)cc1OC | -99.0
CC(=O)NC(=S)Nc1ccc(NC(=O)COc2ccc(Cl)cc2Cl)cc1 | -62.2
Cn1c(-c2cc3ccccc3oc2=O)nc2ccccc21 | -97
COc1ccc(CNC(=O)c2noc3c2CCCCC3)cc1 | -61.8
COc1ccc(C(=O)Nc2nc3ccccc3[nH]2)cc1OC | -147
C(=N\Nc1nc2ccccc2[nH]1)/c1ccc2c(c1)OCO2 | -222
c1ccc(CN2CCC(Nc3nc(-c4ccccc4)nc4ccccc34)CC2)cc1 | 0
CCC(CC)C(=O)Nc1cccc(C(=O)NCCc2ccccc2)c1 | -64.4
Nn1c(SCC(=O)NC(=O)Nc2ccc3c(c2)OCCO3)nnc1C1CC1 | -96
SMILES | aSyn 5UTR act
Fc1cccc2sc(Nc3nnc(-c4ccccc4)o3)nc12 | -89.5
CCOC(=O)Nc1sc2c(c1C#N)CCC(C)C2 (stereo not drawn) | -160.6
Cn1cnnc1SCC(=O)c1c[nH]c2ccccc12 | -91.8
CC(=Nc1ccc(O)cc1)c1sc2ccccc2c1O | -186.7
CN(C)c1ccc(CNc2ncc(Br)cc2Br)cc1 | -98
COc1ccc(/C=C2\CC/C(=C\c3ccc(OC)c(OC)c3)C2=O)cc1OC | -74
COc1cccc(NC(=S)Nc2cccc3ccccc23)c1 | -69.6
c1ccc(CSc2nc3ccccc3[nH]2)cc1 | -115.8
Cc1ccc(C2NC(=O)c3ccccc3N2)s1 (stereo not drawn) | -168
O=C(Nc1cc(-c2ccccc2)[nH]n1)c1ccc(Cl)cc1 | -123.7
Cc1ccc(Nc2nc(COC(=O)C3CC3)cs2)cc1 | -105
Cc1ccc(NC(=O)C2CCC(CNc3c(N4CCC(C)CC4)c(=O)c3=O)CC2)cc1F (stereo not drawn) | 0
C(=N\Nc1ccc2nncn2n1)/c1ccccn1 | 0
CC(=O)Nc1ccc(C(=O)Cn2nnc3ccccc3c2=O)cc1 | -66
O=C(N/N=C/c1cccs1)c1cc(-c2ccncc2)nc2ccccc12 | 0
Cc1ccc(NC(=O)C(=O)NC2CCCCC2)cc1 | -149
N#CC1=C(N)Oc2cc(N)ccc2C1c1cc(Br)cs1 (stereo not drawn) | -75.3
COc1ccc2nc(NC(=O)CSc3ccccc3)sc2c1 | -128.2
COc1ccc(CCNC(=O)c2cccn2C)cc1 | -89
COc1ccc(-n2c(C)cc(C(=O)NC3CCCCC3)c2C)cc1 | -156
COc1cccc(C(=O)NCC(=O)N2CCC(C)CC2)c1 | -115
Cc1sc2nc3ccc(N4CCCCC4)nn3c(=O)c2c1C | -180.7
COc1ccc(C(=O)CNc2ccccc2CO)cc1 | -69.8
O=C(Nc1ccc2cn[nH]c2c1)c1ccc(Cl)c(S(=O)(=O)N2CCOCC2)c1 | -200
Nc1nc(CSc2ccccn2)nc(Nc2ccccc2)n1 | -84.6
SMILES | aSyn 5UTR act
CC1CCN(C(=O)Nc2ccc3nsnc3c2)CC1 | -126
COc1ccc(CNc2nc3ccccc3n2C)c(O)c1 | -133
c1coc(CNc2nc(-c3cccs3)cs2)c1 | 0
COc1ccc(-c2nc(-c3ccc(NC(=O)c4ccncc4)cc3)no2)cc1OC | -155.0
CC(C)C1N=C(c2ccc3c(c2)OCO3)CC(c2ccccc2O)N1 (stereo not drawn) | -299.7
CCC(=O)Nc1cccc(NC(=S)NC(=O)c2ccccc2)c1 | -183
Cc1cccc(NC(=O)C2C3CCCCC32)c1 (stereo not drawn) | -117
c1ccc(N=Nc2ccc3cccccc2-3)cc1 | -259
O=[N+]([O-])c1cccc2ccc(/C=C/c3ccc(F)cc3)nc12 | -291
Cc1cnc(C(=O)Nc2ccc(C(C)C)cc2)cn1 | -142
Brc1ccc(-c2nc(-c3ccncc3)no2)o1 | -188
COc1ccc(NC(=S)NC(=O)c2ccc(Br)o2)cc1 | -107
CCOC(=O)c1c(C)oc2c(F)c(F)c(F)c(F)c2c1=O | -85.3
C/C(=N/NC(=O)c1ccccn1)c1ccncc1 | -115.7
CCOc1ccc(N(C(=O)c2ccccc2Cl)C2=NC(C)(C)CS2)cc1 | -79
O=C(Nc1nc2ccc(F)cc2s1)C1CCN(S(=O)(=O)c2cc([N+](=O)[O-])ccc2Cl)CC1 | -197.2
COc1ccc(C(=O)CSc2nccn2C)cc1 | -80
O=C(O)c1ccc(N/N=C/c2ccc(-c3cc(Cl)ccc3Cl)o2)cc1 | -156
O=C(Nc1ccc(Cl)c(Cl)c1)Nc1ccccc1O | -105
Clc1ccc(Br)cc1-c1nc(-c2ccncc2)no1 | -188
COCC(=O)Nc1c(C(=O)Nc2cccc(OC)c2)oc2ccccc12 | -218
ClC(=C\c1ccccc1)/C=N/N1CCN(c2ccccn2)CC1 | -222.4
Cc1nc2ccc(NC(=O)c3ccc(Cl)s3)cc2s1 | -238.0
O=c1oc2ccccc2cc1NCc1ccccc1O | -176
CCC(=O)N1CCN(c2ccc(NC(=O)c3ccc([N+](=O)[O-])o3)cc2Cl)CC1 | 0
SMILES | aSyn 5UTR act
CC1CCCCN1C(=O)CSc1nnc(-c2cccs2)o1 (stereo not drawn) | -108
Cc1nnc(Nc2ccc3c(c2)OCO3)c2ccccc12 | -80
COc1cc(/C=N/n2c(C)n[nH]c2=S)ccc1OCc1ccc(F)cc1 | -114
O=C(CCSc1ccccc1)N1CCOCC1 | -89
CCc1cc2c(=O)c(-c3cscn3)coc2cc1O | -139
N=C(N)SCc1ccc(Cl)cc1Cl | -71
CCOc1ccc2nc(SCc3cccc(C)c3)nc(C)c2c1 | -129
COCCN1CCN(C(=O)c2cc(COc3cc(C)ccc3C)on2)CC1 | -127
CCCNC(=O)C1CC(=O)N(c2ccc(OCc3ccc(Cl)cc3)cc2)C1 (stereo not drawn) | -108
COc1c(C(=O)NNC(=O)c2ccccc2Cl)csc1Br | -85
CC1CC(C)CN(c2ncnc3c2cnn3-c2ccc(Cl)cc2)C1 (stereo not drawn) | -99
COc1ccc2c(c1)CCC1C2=NN(/C(C)=C/C(C)=O)C1c1cccc(F)c1 (stereo not drawn) | -66
N/C(=N\NC(=O)Nc1ccc(Cl)cc1)c1ccccn1 | -114
Clc1c(-c2ccccc2)nc2ccccn12 | -152
CCc1ccc(-c2cc(C(=O)N3N=C(C(F)F)CC3(O)C(F)F)c3ccccc3n2)cc1 (stereo not drawn) | -68
CCOC(=O)/C(C#N)=C/c1cc2ccccc2nc1Cl | -80
COc1ccc(/C=N/NC(=O)c2nc(-c3ccccc3)n(-c3ccccc3)n2)c(O)c1 | 0
COC(=O)C(C(=O)OC)c1ccc(NC(=O)c2cccc(Cl)c2)cc1 | -90
CN(C)CCNC(=O)c1csc(Nc2cccc3ccccc23)n1 | 0
COc1ccc(-c2nc(-c3ccc(Br)cc3)no2)c(OC)c1 | -105
Cc1ccc(-c2ccc(SCC(=O)N3CCN(c4ccccc4)CC3)nn2)cc1 | -91
COc1ccc(NC(=O)c2ccc(Br)o2)cc1 | -159
